Experimental findings from PubChem BioAssay (Tox21) are described below.

Results filed as inconclusive are left out. Values without a mark were called inactive. The source made the active and inactive calls. Unless noted, the call rests on the fitted dose curve; in most records, active means well fitted cell-killing curve with a large enough effect in the repeat runs (not every such curve was filed as active); inconclusive means weak or mixed curves, or effect the other way; inactive means no such curve, though single readings can be large or run the other way. Where a SMILES comes first, the peptide text is derived from it. [ ]: non-standard residue; d: D form. pGlu = O=C1CC[C@@H](C(=O)O)N1
On the % scale 0 is the no-effect control and ±100 the full control effect.

Chain of Nuclear receptor subfamily 1 group I member 3 (Homo sapiens) (Q14994 whole entry, looked up): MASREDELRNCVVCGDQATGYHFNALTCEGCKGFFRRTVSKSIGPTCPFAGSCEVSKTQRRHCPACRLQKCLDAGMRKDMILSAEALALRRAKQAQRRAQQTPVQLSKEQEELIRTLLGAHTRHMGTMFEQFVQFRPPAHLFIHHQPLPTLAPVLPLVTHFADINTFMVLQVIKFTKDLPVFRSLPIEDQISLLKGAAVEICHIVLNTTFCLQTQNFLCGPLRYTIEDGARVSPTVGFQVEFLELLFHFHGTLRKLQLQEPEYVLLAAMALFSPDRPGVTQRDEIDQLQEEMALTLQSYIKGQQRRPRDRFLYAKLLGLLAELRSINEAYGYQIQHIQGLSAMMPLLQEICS

One test addresses Nuclear receptor subfamily 1 group I member 3 (Homo sapiens) (UniProt Q14994). Description: qHTS assay to identify small molecule agonists of the constitutive androstane receptor (CAR) signaling pathway (AID 1224839; active means well fitted activation curve with a large enough effect in the repeat runs;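 further: HepG2 cells stably carrying human CAR and a CYP2B6 luciferase reporter; nearly all actives have a fitted effect of over 15% in size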). The following applies: HepG2 hCAR CYP2B6-luciferase, agonist mode, 24 h; series mostly up to 92.4 µM; activation: at the top concentration. In a few lines:
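In this screen, CAR-driven CYP2B6 promoter activity is measured by luminescence in HepG2-CYP2B6-hCAR cells after 24 h with test compounds and 0.75 uM PK11195 (final concentration).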
For orientation: In qHTS, concentration-response curves come from the screen itself.
Consider `CN1C(C)(C)CC(O)CC1(C)C`, for which the “activation” value was 2.19%.

Consider `C[N+]1(CC2COC(c3ccccc3)(c3ccccc3)O2)CCCCC1` (stereo not given), for which the activation was -2.79% [at 19 µM].

Regarding `Clc1cc(Cl)cc(Cl)c1`, the “activation” value is -2.85%.

Regarding `CCOC(=O)COC(=O)c1ccccc1C(=O)OCC`, the “activation” value is 9.76%.

With `CC1=NN(c2cccc(S(=O)(=O)O)c2)C(=O)C1`, the “activation” value was -1.49%.

Take `CN1CCC(=C2c3ccccc3CCc3cccnc32)CC1`: the “activation” value was -1.73% [at 42.5 µM].

With `Cc1nc(C2CCCCC2)c(-c2ccc(S(N)(=O)=O)c(F)c2)o1`, the “activation” value is 9.18% [at 42.5 µM].

Turning to `Nc1ccn([C@@H]2O[C@H](CO)[C@@H](O)C2(F)F)c(=O)n1`, the “activation” value was -10% [at 42.5 µM].

Consider `CCCCCCC1CCC(=O)O1` (stereo not given), for which the “activation” value is -2.55%.

For `C=COCC1CCC(COC=C)CC1` (stereo not given), the “activation” value is 0.0846%.

As for `CC1(C)OC[C@@H](COC(=O)CCc2ccc(OC[C@@H](O)CNCCNC(=O)N3CCOCC3)cc2)O1`, the “activation” value is 2.21% [at 42.5 µM].

Take `CC(=O)Oc1cccc(C)c1`: the “activation” value was 0.14% [at 42.5 µM].

Regarding `CCC(C(=O)NC(=O)NC(C)=O)c1ccccc1` (stereo not given), the “activation” value is -2.35% [at 42.5 µM].

Regarding `O=C(O)CCCC[P+](c1ccccc1)(c1ccccc1)c1ccccc1`, the “activation” value was 0.0049% [at 42.5 µM].

Regarding `CCCCOCCOC(=O)CCCCCCCCC(=O)OCCOCCCC`, the “activation” value was -2.07%.

For `CCNC(=O)[C@@H]1CCCN1C(=O)[C@H](CCCN=C(N)N)NC(=O)[C@H](CC(C)C)NC(=O)CNC(=O)[C@H](Cc1ccc(O)cc1)NC(=O)[C@H](CO)NC(=O)[C@H](Cc1c[nH]c2ccccc12)NC(=O)[C@H](Cc1cnc[nH]1)NC(=O)[C@@H]1CCC(=O)N1` ([pGlu]HWSYGLRP-NHEt), the “activation” value is -0.289% [at 42.5 µM].

Tested on in a further test: not listed separately
Briefly: qHTS assay to identify small molecule antagonists of the estrogen related receptor signaling pathway with the pleiotropic PPARgamma coactivator (PGC) from Tox21 10K library - cell viability counter screen (AID 1224840). Further: nearly all actives have a fitted effect of over 40% in size. Particulars: PGC/ERR reporter cells viability, CellTiter-Fluor, 17.5 h; series mostly up to 92.4 µM; viability change, negative = cytotoxic: at the top concentration. In a few lines:
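Cell viability is measured by CellTiter-Fluor fluorescence in PGC/ERR cells that receive compounds after a 6-hour attachment period and are then incubated 17.5 hours at 37 C.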
With `Clc1cc(Cl)c(Cl)nc1Cl`, the “viability change, negative = cytotoxic” value is 14.7%.

For the molecule `C[C@@H]1CCC[C@H](C)N1`, the “viability change, negative = cytotoxic” value is 12.4% [at 42.5 µM].

Take `CCOC(=O)OC(C)OC1=C(C(=O)Nc2ccccn2)N(C)S(=O)(=O)c2ccccc21` (stereo not given): the “viability change, negative = cytotoxic” value is 1.56% [at 42.5 µM].

On to `O=C(O)CC(C(=O)O)S(=O)(=O)O` (stereo not given), for which the “viability change, negative = cytotoxic” value was 0.31%.

As for `[O-][n+]1cccc(CO)c1`, the “viability change, negative = cytotoxic” value was 18.9% [at 42.5 µM].

With `CC(=O)c1ccccc1[N+](=O)[O-]`, the “viability change, negative = cytotoxic” value is 5.74%.

On to `Cc1cccc(C)c1NC(=O)CC12CCCN1CCC2`, for which the “viability change, negative = cytotoxic” value was -3.45% [at 42.5 µM].

In the case of `OCCCCCO`, the “viability change, negative = cytotoxic” value is -0.719%.

Regarding `CC(COc1ccccc1)NN` (stereo not given), the “viability change, negative = cytotoxic” value was 13.4% [at 42.5 µM].

Take `NS(=O)(=O)Cc1noc2ccccc12`: the “viability change, negative = cytotoxic” value is 12.7% [at 42.5 µM].

With `Cc1cc(C)c(N=Nc2c(O)c(S(=O)(=O)O)cc3cc(S(=O)(=O)O)ccc23)cc1C`, the viability change, negative = cytotoxic is -4.24% [at 8.39 µM].

Regarding `Nc1c2c(nc3c1CCC3)CCCC2`, the “viability change, negative = cytotoxic” value is 11.5% [at 42.5 µM].

Turning to `O=S(=O)(O)c1cccc2c(S(=O)(=O)O)cccc12`, the “viability change, negative = cytotoxic” value is 1.08%.

`CCCCCCCCN1CCCC1=O`: the “viability change, negative = cytotoxic” value is 1.78%.

As to `CNCC(O)c1ccc(O)c(O)c1` (stereo not given), the “viability change, negative = cytotoxic” value was 2.02% [at 42.5 µM].

Consider `O=S(=O)(O)c1cccc(S(=O)(=O)O)c1`, for which the “viability change, negative = cytotoxic” value was 4.78%.

`CCCO[Si](OCCC)(OCCC)OCCC`: the “viability change, negative = cytotoxic” value is 7.06%.

As to `CC[C@H]1OC(=O)[C@H](C)[C@@H](O[C@H]2C[C@@](C)(OC)[C@@H](O)[C@H](C)O2)[C@H](C)[C@@H](O[C@@H]2O[C@H](C)C[C@H](N(C)C)[C@H]2O)[C@](C)(OC)C[C@@H](C)C(=O)[C@H](C)[C@@H](O)[C@]1(C)O`, the “viability change, negative = cytotoxic” value is 0.473%.

For `C=CCCCCCCCCC(=O)OCC`, the “viability change, negative = cytotoxic” value was 8.25%.

Regarding `CO[Si](C)(OC)c1ccccc1`, the “viability change, negative = cytotoxic” value is 1.03%.

On to `C=CCCC(=O)O`, for which the “viability change, negative = cytotoxic” value was 3.45%.

For `O=Cc1cccc(Br)c1`, the “viability change, negative = cytotoxic” value is 3.1%.

In the case of `CN1C(C)(C)CC(O)CC1(C)C`, the “viability change, negative = cytotoxic” value was 1.31%.

As for `C[N+]1(CC2COC(c3ccccc3)(c3ccccc3)O2)CCCCC1` (stereo not given), the viability change, negative = cytotoxic is -2.82% [at 19 µM].

`Clc1cc(Cl)cc(Cl)c1`: the “viability change, negative = cytotoxic” value was -0.38%.

With `CCOC(=O)COC(=O)c1ccccc1C(=O)OCC`, the “viability change, negative = cytotoxic” value is 14%.

For the molecule `CC1=NN(c2cccc(S(=O)(=O)O)c2)C(=O)C1`, the “viability change, negative = cytotoxic” value is -10.3%.

Regarding `CN1CCC(=C2c3ccccc3CCc3cccnc32)CC1`, the “viability change, negative = cytotoxic” value is 4.46% [at 42.5 µM].

With `Cc1nc(C2CCCCC2)c(-c2ccc(S(N)(=O)=O)c(F)c2)o1`, the “viability change, negative = cytotoxic” value is 6.35% [at 42.5 µM].

As for `Nc1ccn([C@@H]2O[C@H](CO)[C@@H](O)C2(F)F)c(=O)n1`, the “viability change, negative = cytotoxic” value is 0.313% [at 42.5 µM].

Regarding `CCCCCCC1CCC(=O)O1` (stereo not given), the “viability change, negative = cytotoxic” value was -1.69%.

`C=COCC1CCC(COC=C)CC1` (stereo not given): the “viability change, negative = cytotoxic” value is 3.09%.

`CC1(C)OC[C@@H](COC(=O)CCc2ccc(OC[C@@H](O)CNCCNC(=O)N3CCOCC3)cc2)O1`: the “viability change, negative = cytotoxic” value is 19.9% [at 42.5 µM].

With `CC(=O)Oc1cccc(C)c1`, the “viability change, negative = cytotoxic” value is 17.7% [at 42.5 µM].

`CCC(C(=O)NC(=O)NC(C)=O)c1ccccc1` (stereo not given): the “viability change, negative = cytotoxic” value was 2.28% [at 42.5 µM].

In the case of `O=C(O)CCCC[P+](c1ccccc1)(c1ccccc1)c1ccccc1`, the “viability change, negative = cytotoxic” value was 22.7% [at 42.5 µM].

As to `CCCCOCCOC(=O)CCCCCCCCC(=O)OCCOCCCC`, the “viability change, negative = cytotoxic” value is 1.07%.

For the molecule `CCNC(=O)[C@@H]1CCCN1C(=O)[C@H](CCCN=C(N)N)NC(=O)[C@H](CC(C)C)NC(=O)CNC(=O)[C@H](Cc1ccc(O)cc1)NC(=O)[C@H](CO)NC(=O)[C@H](Cc1c[nH]c2ccccc12)NC(=O)[C@H](Cc1cnc[nH]1)NC(=O)[C@@H]1CCC(=O)N1` ([pGlu]HWSYGLRP-NHEt), the “viability change, negative = cytotoxic” value was 10.4% [at 42.5 µM].

Tested on in the next test: not listed separately
Briefly: qHTS assay to identify small molecule antagonists of the estrogen related receptor signaling pathway with the pleiotropic PPARgamma coactivator (PGC) from Tox21 10K library (AID 1224841; call rule not given here; further: actives are mostly falling curves and most rising ones were filed inactive; nearly all actives have a fitted effect of over 50% in size; further: potency means the concentration at half of the fitted maximal effect). Particulars: PGC/ERR reporter cell line, ONE-Glo luciferase, 18 h; series mostly up to 92.4 µM; activity, negative = inhibition: at the top concentration. Put shortly:
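Cells stably carrying the PGC/ERR reporter, seeded at 2,000 per well, received pin-transferred compounds 6 h post-plating. Exposure lasted 18 h at 37 C. Signal: One-Glo luminescence.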
As to `Clc1cc(Cl)c(Cl)nc1Cl`, the “activity, negative = inhibition” value is 11.1%.

On to `C[C@@H]1CCC[C@H](C)N1`, for which the “activity, negative = inhibition” value was 15.2% [at 42.5 µM].

Consider `CCOC(=O)OC(C)OC1=C(C(=O)Nc2ccccn2)N(C)S(=O)(=O)c2ccccc21` (stereo not given), for which the “activity, negative = inhibition” value was 1.84% [at 42.5 µM].

Regarding `O=C(O)CC(C(=O)O)S(=O)(=O)O` (stereo not given), the “activity, negative = inhibition” value was 11.5%.

For the molecule `CC(=O)c1ccccc1[N+](=O)[O-]`, the “activity, negative = inhibition” value was -0.807%.

For the molecule `Cc1cccc(C)c1NC(=O)CC12CCCN1CCC2`, the “activity, negative = inhibition” value is -4.49% [at 42.5 µM].

`OCCCCCO`: the “activity, negative = inhibition” value is 0.408%.

For `CC(COc1ccccc1)NN` (stereo not given), the “activity, negative = inhibition” value is 1.24% [at 42.5 µM].

For the molecule `NS(=O)(=O)Cc1noc2ccccc12`, the “activity, negative = inhibition” value was -0.0848% [at 42.5 µM].

Turning to `Cc1cc(C)c(N=Nc2c(O)c(S(=O)(=O)O)cc3cc(S(=O)(=O)O)ccc23)cc1C`, the Potency was 959 nM (active).

With `Nc1c2c(nc3c1CCC3)CCCC2`, the “activity, negative = inhibition” value was 3.11% [at 42.5 µM].

Turning to `O=S(=O)(O)c1cccc2c(S(=O)(=O)O)cccc12`, the “activity, negative = inhibition” value was 16.3%.

Regarding `CCCCCCCCN1CCCC1=O`, the “activity, negative = inhibition” value is 11%.

Consider `CNCC(O)c1ccc(O)c(O)c1` (stereo not given), for which the “activity, negative = inhibition” value is 23.4% [at 42.5 µM].

With `O=S(=O)(O)c1cccc(S(=O)(=O)O)c1`, the “activity, negative = inhibition” value is 0.158%.

Consider `CCCO[Si](OCCC)(OCCC)OCCC`, for which the “activity, negative = inhibition” value is -0.111%.

Turning to `C=CCCCCCCCCC(=O)OCC`, the “activity, negative = inhibition” value was 0.967%.

Regarding `CO[Si](C)(OC)c1ccccc1`, the “activity, negative = inhibition” value is -2.8%.

Regarding `C=CCCC(=O)O`, the “activity, negative = inhibition” value is -1.52%.

Turning to `O=Cc1cccc(Br)c1`, the “activity, negative = inhibition” value was 9.64%.

Take `Clc1cc(Cl)cc(Cl)c1`: the “activity, negative = inhibition” value is 0.654%.

For the molecule `CCOC(=O)COC(=O)c1ccccc1C(=O)OCC`, the “activity, negative = inhibition” value was 2.35%.

As for `CC1=NN(c2cccc(S(=O)(=O)O)c2)C(=O)C1`, the “activity, negative = inhibition” value was -6.93%.

For `Cc1nc(C2CCCCC2)c(-c2ccc(S(N)(=O)=O)c(F)c2)o1`, the “activity, negative = inhibition” value was 18.6% [at 42.5 µM].

In the case of `CCCCCCC1CCC(=O)O1` (stereo not given), the “activity, negative = inhibition” value was 8.35%.

As to `C=COCC1CCC(COC=C)CC1` (stereo not given), the “activity, negative = inhibition” value is 15.4%.

In the case of `CC1(C)OC[C@@H](COC(=O)CCc2ccc(OC[C@@H](O)CNCCNC(=O)N3CCOCC3)cc2)O1`, the “activity, negative = inhibition” value is 0.309% [at 42.5 µM].

With `CC(=O)Oc1cccc(C)c1`, the “activity, negative = inhibition” value was 8.34% [at 42.5 µM].

As for `CCC(C(=O)NC(=O)NC(C)=O)c1ccccc1` (stereo not given), the “activity, negative = inhibition” value was -2.4% [at 42.5 µM].

On to `CCCCOCCOC(=O)CCCCCCCCC(=O)OCCOCCCC`, for which the “activity, negative = inhibition” value was 5.36%.

In the case of `CCNC(=O)[C@@H]1CCCN1C(=O)[C@H](CCCN=C(N)N)NC(=O)[C@H](CC(C)C)NC(=O)CNC(=O)[C@H](Cc1ccc(O)cc1)NC(=O)[C@H](CO)NC(=O)[C@H](Cc1c[nH]c2ccccc12)NC(=O)[C@H](Cc1cnc[nH]1)NC(=O)[C@@H]1CCC(=O)N1` ([pGlu]HWSYGLRP-NHEt), the “activity, negative = inhibition” value is -21.1% [at 42.5 µM].
